PubChem BioAssay (NCI)
This is part of a sample that, as a whole, favours compounds with a hit. Of some 83,000 tested, about 20% had one in any assay.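 For each line, cells grew in 96-well plates with the test compound present at a single concentration for 48 hours.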 Unmarked numbers belong to inactive results. Activity calls are given as the source filed them. How the source made its calls: active means growth percent below 10; inactive means the rest.

What was measured:
Assay in all cases: NCI-60 one-dose screen, 48 h (100 = growth as untreated, 0 = no growth, -100 = all killed)
Conditions in all cases: 10 µM
DU-145 prostate = test system: DU-145 prostate
K-562 leukemia = test system: K-562 leukemia
MALME-3M melanoma = test system: MALME-3M melanoma
MDA-MB-231 breast = test system: MDA-MB-231 breast
SF-268 CNS = test system: SF-268 CNS
SF-295 CNS = test system: SF-295 CNS
SF-539 CNS = test system: SF-539 CNS
UACC-257 melanoma = test system: UACC-257 melanoma
M14 melanoma = test system: M14 melanoma

Compound | growth (DU-145 prostate) | growth (K-562 leukemia) | growth (MALME-3M melanoma) | growth (MDA-MB-231 breast) | growth (SF-268 CNS) | growth (SF-295 CNS) | growth (SF-539 CNS) | growth (UACC-257 melanoma) | growth (M14 melanoma)
COc1ccc(C(=O)/C=C/c2cc(C(F)(F)F)cc(C(F)(F)F)c2)cc1S(N)(=O)=O | -41.4% (active) | 8.85% (active) | -94.7% (active) | -77.8% (active) | 6.18% (active) | -86% (active) | -98.4% (active) | -55.5% (active) | -75.8% (active)
CCOC(=O)C1=C(N)N(c2ccc(C)cc2)C2=C(C(=O)CC(C)(C)C2)C1c1ccccc1OC (centres undefined) | 107% | 98.4% | 93.4% | 95.5% | 100% | 91% | 101% | 104% | 112%
CCOc1ccc(/C=N/NC(=O)Cn2nc(Cc3ccccc3)c3onc(C)c3c2=O)cc1 | 30.6% | 75% | -11.8% (active) | 9.5% (active) | -9.54% (active) | 10.8% | -47.2% (active) | 66.2% | 57.6%
O=C(Cn1nc(-c2ccccc2)ccc1=O)NN1C(=O)c2ccccc2C1=O | 105% | 99.8% | 90.1% | 100% | 97.9% | 96.5% | 91.2% | 113% | 107%
N#C/C(=C\c1ccc(N(c2ccccc2)c2ccccc2)cc1)C(N)=O | 84.8% | 35.4% | 110% | 89.3% | 102% | 23.5% | 97% | -55.9% (active) | 90.7%
Nc1nc(Nc2ccccc2)nn1Cc1c(Cl)cccc1Cl | 48% | 12.8% | 31.4% | 24.1% | 50% | 46.6% | 37.6% | 69.7% | 35.5%
COc1cc(C2CC(c3ccccc3)=Nc3c(N)nc(N)nc3N2)ccc1Oc1nc(Nc2ccc(F)cc2)nc(N(C)C)n1 (centres undefined) | 48% | 17.9% | 32.4% | 31% | 55% | 45.9% | 63% | 45.4% | 46.6%
Cc1noc2c(Cc3ccc([N+](=O)[O-])cc3)nn(CC(=O)N/N=C/c3ccc(Br)cc3)c(=O)c12 | 74.9% | 88.7% | 66% | 46.4% | 72.1% | 89.5% | 26.1% | 106% | 93.4%
CC1(c2ccccc2)NC(=O)N(CC(=O)Nc2ccc(C(=O)/C=C/c3ccc(Cl)cc3)cc2)C1=O (centres undefined) | 28% | 2.06% (active) | 34.8% | 13.6% | 19.7% | 8.45% (active) | -89.3% (active) | 20.6% | -26.9% (active)
CC1(c2ccccc2)NC(=O)N(CC(=O)Nc2ccc(C(=O)/C=C/c3ccccc3)cc2)C1=O (centres undefined) | 62.1% | 22.4% | 77.6% | 67.7% | 52.2% | 50.9% | 43.3% | 63.5% | 48.2%
CN1CCc2c(sc3ncnc(N/N=C/c4ccc5ccccc5c4)c23)C1 | 68.8% | 13.9% | 91.2% | 48% | 68.9% | 53.9% | 29.1% | 107% | 82%
CN(C)c1ccc(/C=C/c2nc3ccccc3c(=O)n2CC(=O)Nc2ccccc2)cc1 | 42.1% | 55.6% | 15.7% | 33.4% | 57.3% | 35.5% | -26.8% (active) | 60.4% | 81.4%
COc1ccc(-c2cc(C(=O)N=Nc3c(O)[nH]c4ccc(Br)cc34)c3ccccc3n2)cc1 | 19.9% | 10.2% | 45.9% | -68.2% (active) | 64.4% | 35.3% | 31.7% | 102% | 42.6%
O=c1c2ccccc2nc(COc2ccccc2)n1/N=C/c1ccc(N2CCCC2)cc1 | 94.7% | 73.4% | 115% | 89.2% | 115% | 94.2% | 93.6% | 108% | 101%
NS(=O)(=O)c1ccc(NC(=O)CSc2ccc(-c3ccc(Cl)cc3)nn2)c(Br)c1 | 32.5% | 74.6% | 29.2% | 8.72% (active) | 27.9% | 3.43% (active) | 28.4% | 75.5% | 85.1%
CN1CCN(Cc2ccc(C(=O)Nc3cccc(Nc4ccc5c(O)cccc5n4)c3)cc2C(F)(F)F)CC1 | -1.97% (active) | 8.33% (active) | -95.9% (active) | -59.5% (active) | 2.2% (active) | -69.3% (active) | -91.5% (active) | -78.7% (active) | -87.3% (active)
C#CCNC(=O)CCC(=O)OC[C@]12CC[C@@H](C(=C)C)[C@@H]1C1CC[C@@H]3[C@@]4(C)CCCNC(C)(C)[C@@H]4CC[C@@]3(C)[C@]1(C)CC2 (some centres undefined) | 17.8% | 3.14% (active) | -93.6% (active) | -47.9% (active) | 42.8% | -85.5% (active) | -99.3% (active) | -78.4% (active) | -80.4% (active)
Cc1cc(=O)oc2cc(OCCCCOc3ccc(/C=C/C(=O)Nc4ccccc4[N+](=O)[O-])cc3)ccc12 | 102% | 102% | 101% | 102% | 120% | 99.8% | 98.8% | 111% | 112%
CN1CCCN(Cc2ccc(C(=O)Nc3cccc(Nc4ccc5c(O)cccc5n4)c3)cc2C(F)(F)F)CC1 | -44.5% (active) | 11.5% | -95.9% (active) | -75.6% (active) | -55.6% (active) | -91% (active) | -98.3% (active) | -81.3% (active) | -84.7% (active)
CCCn1c(=O)c2[nH]c(-c3ccc(OCc4nc5ccc(F)cc5[nH]4)cc3)nc2n(CCC)c1=O | 34.2% | 34.9% | -52.2% (active) | -46.7% (active) | 46.5% | 10.6% | -68.9% (active) | 31.9% | 44.7%
COc1ccc(-c2c(N)c(=O)n(C)c3ccccc23)cc1 | 83.2% | 46.8% | 70.6% | 49.5% | 66% | 75.2% | 80.6% | 92.9% | 70.6%
O=C(CNc1nc(-c2ccccc2)cs1)Nc1cccc([N+](=O)[O-])c1 | -98.6% (active) | 8.88% (active) | -90.5% (active) | -88.7% (active) | -57.7% (active) | -94.2% (active) | -100% (active) | -71.5% (active) | -87.6% (active)
Nc1nc(Nc2ccc(Cl)cc2)n(Cc2cccc(Br)c2)n1 | 12.1% | 7.99% (active) | -53.2% (active) | -68.7% (active) | -27.4% (active) | -63.2% (active) | -86.6% (active) | -15.6% (active) | -48.8% (active)
CCOc1ccc(Nc2nc3ccccc3nc2Nc2ccc(OCC)cc2)cc1 | 45.1% | 30.2% | 83.7% | 67.7% | 40% | 43.3% | 80.8% | 75% | 37.6%
CCCCSc1nc(Nc2ccc(/C(C)=N/NC(N)=S)cc2)c(C#N)c(-c2ccccc2)n1 | 36.2% | 33% | 35.2% | 18.3% | 67% | 24.7% | 19.3% | 90.3% | 76.6%
O=C(CNc1nc(-c2ccccc2)cs1)Nc1ccc([N+](=O)[O-])cc1 | 45.2% | 9.52% (active) | -66.6% (active) | -13.4% (active) | 38.4% | 26% | -28.2% (active) | 39.5% | 30.2%
